High-throughput results as filed in PubChem.
Hits are enriched below; roughly 3.1% of the tested compounds scored in any of these assays.
Anthrax LF inh2 = inhibitors of Bacillus anthracis lethal factor protease. P15917. multiplex microsphere protease cleavage assay, LF. inhibition, % at 10 µM. 0.12% of 360,000 active. AID 588501; also: plate controls were buffer without enzyme for full effect and enzyme alone for no effect
BoNT-F LC inh = inhibitors of Botulinum neurotoxin F light chain protease. 0.22% of 360,000 active. inhibition, % at 10 µM. Multiplex microsphere protease cleavage assay, flow cytometry; in the data active = inhibition above about 35%, passing the limit was not always enough; inconclusive = no clear call, values can overlap the other calls; also: plate controls were buffer without enzyme for full effect and enzyme alone for no effect
BoNT-A LC inh2 = BoNT A light chain protease inhibition | multiplex microsphere protease substrate cleavage, flow cytometry | inhibition, % at 10 µM | 0.17% of 360,000 active | AID 588499; also: plate controls were buffer without enzyme for full effect and enzyme alone for no effect
PriA SSB inh = inhibitors of Klebsiella pneumoniae PriA binding to SSB C-terminal tail; AlphaScreen SSBct-PriA binding, biotinylated peptide; inhibition, % at 33 µM; 0.6% of 430,000 active; AID 1272365; in the data active = inhibition mostly above about 37%, no sharp cut-off; inactive = mostly below about 20%;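 also: plate controls were negative control peptide for no effect and reference peptide for full effect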
Autofluor counter = flagged as autofluorescent in microsphere protease counterscreen | fluorescence intensity (test concentration not listed) | compound autofluorescence counterscreen, microsphere flow cytometry; hits give high values | AID 624483 | 3.1% of 360,000 active; in the data active = fluorescence intensity above about 16000; inconclusive = no clear call, values can overlap the other calls
* hit, by the source's call; ? = inconclusive; · = no result shown. Rule as the data show it, unless noted: active = inhibition above about 30%; inconclusive = no clear call, values can overlap the other calls; inactive = below that.

SMILES	Anthrax LF inh2	BoNT-F LC inh	BoNT-A LC inh2	PriA SSB inh	Autofluor counter
Cc1cc(C(=O)N2CCN(C)CC2)nn1CC(=O)NCCc1ccc(F)cc1	·	·	·	-11.0	·
CC(=NNC(=O)C1COc2ccccc2O1)c1ccccn1 (stereo not given)	·	·	·	61.5*	·
CCc1nc2ccccc2n(CCOCCn2c(=O)c(CC)nc3ccccc32)c1=O	-0.9	5.5	4.3	-10.8	21722*
Cc1ccc(C(=O)COC(=O)CSc2cccc3cccnc23)c(C)c1	-2.1	-10.5	-0.4	77.8*	3460
CC1CCCCN1C(=O)/C(=C\c1ccccc1)c1ccccc1 (stereo not given)	0.4	5.3	5.2	-10.9	21700*
CCCOc1ccc(NC(=O)CC2C(=O)N(CC)C(=S)N2Cc2cccs2)cc1 (stereo not given)	-3.7	-7.8	-3.7	-7.8	21389*
CCCNC(=O)N1CCN(c2nc(C(C)C)c3c(c2C#N)CC(C)(C)OC3)CC1	-1.4	-6.0	-0.2	23.7	5242
O=C(c1ccc(Br)c(S(=O)(=O)N2CCCCC2)c1)N1CCCCC1	-4.4	-3.6	-0.2	-9.6	5904
CCC(C)OC(=O)C1=C(C)NC(=O)NC1c1ccc(F)cc1 (stereo not given)	0.3	-5.5	-0.6	5.0	10770
c1ccc(-c2nc(N3CCOCC3)c3ccccc3n2)nc1	-0.2	-2.7	-1.1	61.7*	4565
Cc1ccc(Nc2nc(C(=O)NCc3ccco3)cs2)cc1	-2.4	-5.0	-5.2	16.2	21266*
Cc1cc(N(CN2CCCC2=O)C(=O)c2ccc(OC(C)C)cc2)no1	-5.6	-24.1	-6.0	-2.5	4922
O=C(CSc1nc(CC(=O)N2CCc3ccccc32)cs1)c1cccs1	·	·	·	-4.0	·
O=C(Cn1nc(C2CC2)c2cnn(-c3ccccc3)c2c1=O)NCCc1ccccc1	·	·	·	0.0	·
Cc1ccc(-n2c(C3CC3c3ccc(Cl)cc3)n[nH]c2=S)cc1 (stereo not given)	1.1	-6.4	-3.7	8.8	23745*
COc1cccc(Nc2nnc(SCc3cc([N+](=O)[O-])cc4c3OCOC4)s2)c1	-1.1	7.4	0.4	4.4	2093
CCc1ccc(OCC(=O)Nc2ccc(S(=O)(=O)Nc3nccs3)cc2)c(Br)c1	·	·	·	-10.0	·
CC(=NNC(=O)c1ccc(Cl)cc1)c1ccccn1	·	·	·	45.0*	·
O=C(COc1ccccc1)NCC(c1ccco1)S(=O)(=O)c1ccc(F)cc1 (stereo not given)	·	·	·	-7.0	·
Brc1ccc(-c2nnc(-c3ccncc3)o2)cc1	·	·	·	-2.0	·
Cc1ccc(-c2nc(C#N)c(N3CCCCCC3)o2)cc1	·	·	·	98.8*	·
CSc1nc2n(n1)C(c1cc(Br)ccc1F)C(C(=O)N(C)C)=C(C)N2 (stereo not given)	-5.9	-4.0	-2.2	-8.7	20105*
COc1ccccc1S(=O)(=O)Cc1ccc(C(=O)NCCN2CCCC2)o1	-0.2	-2.9	-1.2	0.9	22371*
CCOC(=O)c1ccccc1NC(=O)CSc1ccc(-c2ccc(C)cc2)nn1	·	·	·	-6.0	·
Cc1ccccc1C(=O)NNC(=O)/C=C\C(=O)O	-3.7	-1.7	-0.8	-7.7	4008
SMILES	Anthrax LF inh2	BoNT-F LC inh	BoNT-A LC inh2	PriA SSB inh	Autofluor counter
O=C(Nc1ccccc1)N1CCN(c2cccc(C(F)(F)F)c2)CC1	-0.9	-3.0	-0.8	-21.2	9373
CCCCn1cnc2c1c(=O)n(C)c(=O)n2C	-3.4	-7.2	-3.2	-8.8	23846*
CC(C)Sc1ccc(CC(=O)NCC2CCN(c3nc4ccccc4o3)CC2)cc1	·	·	·	-11.0	·
COc1ccc(CN(CCN(C)C)Cc2ccccc2)c(OC)c1	-8.1	-3.2	-1.2	-8.7	20994*
CCCC(=O)N1CCN(c2nc3c(C)c(Cl)ccc3s2)CC1	·	·	·	5.0	·
COCCCn1c(SCC(=O)NC2CCCC2)nnc1-c1ccco1	-0.6	-3.4	-2.8	-9.6	20908*
Cc1ccc(-c2ccc(=O)n(CC(=O)Nc3cccc(C(=O)N4CCN(C)CC4)c3)n2)cc1	-8.6	2.1	?	13.3	19402*
Cc1ccc(-n2ncc3c(=O)[nH]c(SCC(=O)N4CCCC4)nc32)cc1C	-6.0	3.1	-0.8	-2.7	4463
O=C(c1c[nH]c2ccccc12)N1CCC(CSCc2ccco2)CC1	·	·	·	35.0*	·
Cc1onc(-c2ccccc2)c1-c1n[nH]c(=S)n1-c1ccc(C(=O)O)cc1	-3.0	-1.5	-0.3	-28.2	2976
O=C(NCc1ccco1)c1cc(-c2ccc(F)cc2)on1	-7.9	1.1	2.9	-4.8	22220*
COC(=O)c1ccccc1NC(=O)Cn1c(SC)c(F)cnc1=O	-1.4	4.8	1.3	-7.7	19945*
CN(C)S(=O)(=O)c1cccc(-c2cn3ccccc3n2)c1	-6.4	-18.0	-0.6	-2.2	2379
COc1ccc(N(CC(=O)N2CCc3ccccc3C2)S(C)(=O)=O)cc1OC	-1.4	-6.6	-1.5	-13.8	16881*
CCCNC(=S)Nc1ccc(Oc2ccccc2)cc1	-2.3	-3.1	-0.2	-9.0	20489*
